# Reference: PubChem BioAssay (NCI)
# The panel holds about 83,000 compounds, 20% with a hit somewhere; the sample as a whole holds those more often.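 96-well plates, one dose, 48 hours. Percent growth reported; active if below 10.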 Unmarked numbers belong to inactive results. Calls of active or inactive are those of the source.
# Test system: RPMI-8226 leukemia
# Assay: NCI-60 one-dose screen, 48 h (100 = growth as untreated, 0 = no growth, -100 = all killed)
# Conditions: 10 µM unless noted
row,SMILES,growth
1,Cn1cc(-c2nn3cc(-c4cccnc4)nc3s2)c2ccccc21,30.4%
2,COc1ccc(-c2cc(-c3cccc4ccccc34)n3c(n2)nc2ccccc23)cc1OC,-18.4% (active)
3,Cn1c2ccc(Br)cc2c2c3c(c4c5cc(F)ccc5oc4c21)C(=O)N(O)C3=O,76.7%
4,O=C(Cn1cc(CN2C(=O)c3ccc([N+](=O)[O-])cc3C2=O)nn1)Nc1ccc(F)cc1Cl,100%
5,O=C1c2c(c3c4ccc(Br)cc4oc3c3[nH]c4ccccc4c23)C(=O)N1CCO,43.3%
6,CCOC(=O)CC(=O)CSC1=NC2C(NN1)N(C)C(=O)N2C (configuration not stated),56%
7,Cn1c2ccccc2c2c3c(c4c5ccc(Br)cc5oc4c21)C(=O)N(O)C3=O,64.6%
8,CCNCCCn1c2c(c3cc(OC)c(OC)cc3c1=O)C(=O)c1cc(OC)cnc1-2,-34.9% (active)
9,C=CCn1c(SCC(=O)Nc2cccc(C(=O)/C=C/c3cccc([N+](=O)[O-])c3)c2)nc2ccccc2c1=O,17%
10,COc1ccc2c(c1)oc1c3[nH]c4ccccc4c3c3c(c21)C(=O)N(O)C3=O,28%
11,COc1cc2c3c(n(CCCN4CCC[C@H]4C(N)=O)c(=O)c2cc1OC)-c1cc2c(cc1C3=O)OCO2,-26.3% (active)
12,C=CCn1c(SCC(=O)Nc2cccc(C(=O)/C=C/c3ccc(Br)cc3)c2)nc2ccccc2c1=O,-3.89% (active)
13,CS(=O)(=O)c1ccc2c(c1)c1c(n2C(=O)c2ccc(Cl)cc2)CCCC1,15.4%
14,COc1ccc([C@H]2[C@H](O)C(=O)N2c2cc(OC)c(OC)c(OC)c2)cc1O,16.5%
15,Cc1occc1-c1nc2s/c(=C\c3cn(-c4ccccc4)nc3-c3ccccc3)c(=O)n2n1,99.1%
16,COc1cc2c3c(n(CCCNC4CCCCC4)c(=O)c2cc1OC)-c1cc2c(cc1C3=O)OCO2,-46.5% (active)
17,COc1ccc(-c2no[n+]([O-])c2Nc2ccccc2Br)cc1,93.7%
18,C/C(Cc1ccc(Cl)cc1)=C(/c1ccccc1)c1ccc(OCCN)cc1,101%
19,COc1cnc2c(c1)C(=O)c1c-2n(CCCNCC2CC2)c(=O)c2cc(F)ccc12,-38.5% (active)
20,COc1cnc2c(c1)C(=O)c1c-2n(CCCn2ccnc2)c(=O)c2cc(OC)c(OC)cc12,-26.7% (active)
21,C=CCn1c(SCC(=O)Nc2cccc(C(=O)/C=C/c3ccccc3)c2)nc2ccccc2c1=O,2.15% (active)
22,COc1cc2c3c(n(CCCN4CCCC4)c(=O)c2cc1OC)-c1cc2c(cc1C3=O)OCO2,-41.2% (active)
23,N#C/C(=C\c1ccc(-c2ccc(F)cc2)o1)C(=O)Nc1ncc(Cc2ccc(Cl)cc2Cl)s1,25.3%
24,Cc1ccc(-c2nnc3sc(C4=Cc5ccccc5OC=C4)nn23)cc1,101%

# Test system: OVCAR-8 ovarian
# Assay: as above
# Conditions: 10 µM unless noted
row,SMILES,growth
1,COc1ccc([C@H]2[C@H](O)C(=O)N2c2cc(OC)c(OC)c(OC)c2)cc1Cl,-12.7% (active)
2,COc1cc2c3c(n(CCCNCC4CC4)c(=O)c2cc1OC)-c1cc2c(cc1C3=O)OCO2,-60.5% (active)
3,O=C(Cn1cc(CN2C(=O)c3ccc([N+](=O)[O-])cc3C2=O)nn1)Nc1ccccc1Br,116%
4,COc1ccc(NC(=O)Cn2cc(CN3C(=O)c4ccc([N+](=O)[O-])cc4C3=O)nn2)cc1,94.2%
5,COc1cc2c3c(n(CCCNC4CCCC4)c(=O)c2cc1OC)-c1cc2c(cc1C3=O)OCO2,-70.2% (active)
6,CS(=O)c1nccc(-c2c(-c3ccc(F)c(OCCc4ccccc4)c3)nc3sccn23)n1 (configuration not stated),93%
7,COc1cc2c3c(n(CCCNC4CCC4)c(=O)c2cc1OC)-c1cc2c(cc1C3=O)OCO2,-49.8% (active)
8,O=S(=O)(Nc1ccc(-n2cnc3cc(-c4ccc(O)cc4)ccc32)cc1)C1CC1,88.7%
9,N#Cc1ccc(S(=O)(=O)Nc2ccc(-c3cnc(N)[nH]3)cc2)cc1,101%
10,Cn1cc(-c2nn3cc(-c4cccnc4)nc3s2)c2cc(F)ccc21,81.8%
11,COc1ccc2oc3c4[nH]c5ccccc5c4c4c(c3c2c1)C(=O)N(O)C4=O,102%
12,COc1ccc(/C(C)=C(\c2ccc(Cl)cc2)c2ccc(OCCN)cc2)cc1,88.7%
13,COc1ccc2c(c1)c(-c1nn3c(=O)cc(-c4ccccc4)nc3s1)cn2C,51%
14,Cc1ccccc1/C=C/c1nn2c(-c3ccoc3C)nnc2s1,97.1%
15,Cn1cc(-c2nn3cc(-c4cccnc4)nc3s2)c2ccccc21,36.4%
16,COc1ccc(-c2cc(-c3cccc4ccccc34)n3c(n2)nc2ccccc23)cc1OC,34.3%
17,Cn1c2ccc(Br)cc2c2c3c(c4c5cc(F)ccc5oc4c21)C(=O)N(O)C3=O,75.1%
18,O=C(Cn1cc(CN2C(=O)c3ccc([N+](=O)[O-])cc3C2=O)nn1)Nc1ccc(F)cc1Cl,96.8%
19,O=C1c2c(c3c4ccc(Br)cc4oc3c3[nH]c4ccccc4c23)C(=O)N1CCO,50.4%

row,SMILES,growth
1,CCOC(=O)CC(=O)CSC1=NC2C(NN1)N(C)C(=O)N2C (configuration not stated),66.8%
2,Cn1c2ccccc2c2c3c(c4c5ccc(Br)cc5oc4c21)C(=O)N(O)C3=O,73.1%
3,CCNCCCn1c2c(c3cc(OC)c(OC)cc3c1=O)C(=O)c1cc(OC)cnc1-2,14.1%
4,C=CCn1c(SCC(=O)Nc2cccc(C(=O)/C=C/c3cccc([N+](=O)[O-])c3)c2)nc2ccccc2c1=O,94.2%
5,COc1ccc2c(c1)oc1c3[nH]c4ccccc4c3c3c(c21)C(=O)N(O)C3=O,48.4%
6,COc1cc2c3c(n(CCCN4CCC[C@H]4C(N)=O)c(=O)c2cc1OC)-c1cc2c(cc1C3=O)OCO2,-44.9% (active)
7,C=CCn1c(SCC(=O)Nc2cccc(C(=O)/C=C/c3ccc(Br)cc3)c2)nc2ccccc2c1=O,81.6%
8,CS(=O)(=O)c1ccc2c(c1)c1c(n2C(=O)c2ccc(Cl)cc2)CCCC1,35.3%
9,COc1ccc([C@H]2[C@H](O)C(=O)N2c2cc(OC)c(OC)c(OC)c2)cc1O,-11.5% (active)
10,Cc1occc1-c1nc2s/c(=C\c3cn(-c4ccccc4)nc3-c3ccccc3)c(=O)n2n1,101%
11,COc1cc2c3c(n(CCCNC4CCCCC4)c(=O)c2cc1OC)-c1cc2c(cc1C3=O)OCO2,-66.8% (active)
12,COc1ccc(-c2no[n+]([O-])c2Nc2ccccc2Br)cc1,90.3%
13,C/C(Cc1ccc(Cl)cc1)=C(/c1ccccc1)c1ccc(OCCN)cc1,101%
14,COc1cnc2c(c1)C(=O)c1c-2n(CCCNCC2CC2)c(=O)c2cc(F)ccc12,-61.6% (active)
15,COc1cnc2c(c1)C(=O)c1c-2n(CCCn2ccnc2)c(=O)c2cc(OC)c(OC)cc12,-93.9% (active)
16,C=CCn1c(SCC(=O)Nc2cccc(C(=O)/C=C/c3ccccc3)c2)nc2ccccc2c1=O,83.3%
17,COc1cc2c3c(n(CCCN4CCCC4)c(=O)c2cc1OC)-c1cc2c(cc1C3=O)OCO2,-65.3% (active)
18,N#C/C(=C\c1ccc(-c2ccc(F)cc2)o1)C(=O)Nc1ncc(Cc2ccc(Cl)cc2Cl)s1,6.14% (active)
19,Cc1ccc(-c2nnc3sc(C4=Cc5ccccc5OC=C4)nn23)cc1,89.8%
